Experimental findings from PubChem BioAssay AID2100 (National Center for Advancing Translational Sciences (NCATS), 2009) are described below.

The campaign covered roughly 300,000 compounds. About 1,200 (0.4%) were called active. Roughly 3% stayed inconclusive and do not appear here. This is one part of a sample in which actives are shown more often than they occur. Unmarked numbers belong to inactive results. The call rests on the fitted dose curve; in most records, active means well fitted inhibition curve with a large enough effect; inconclusive means small, poorly fitted or top-dose-only effect, or another doubt; inactive means no such curve, though single readings can be large or run the other way.
Potency means the concentration at half of the fitted maximal effect.

This experiment addresses Lysosomal alpha-glucosidase (Homo sapiens) (UniProt P10253). Kind of experiment: qHTS Assay for Inhibitors and Activators of Human alpha-Glucosidase Cleavage of Glycogen.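 Further: the screen sought inhibitors and activators.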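 On activity change, negative = inhibition: 0% = full enzyme reaction and -100% = no-enzyme basal signal.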 To be noted: recombinant GAA, glycogen substrate, Amplex Red glucose oxidase fluorescence; series mostly up to 76.3 µM; activity change, negative = inhibition: at the top concentration. From the text: NIH Chemical Genomics Center [NCGC] NIH Molecular Libraries Probe Production Centers Network [MLPCN] MLPCN Grant: R03 MH084841-01 Assay Submitter (PI): Wei Zheng NCGC Assay Overview: Alpha-glucosidase is responsible for the hydrolysis of terminal, non-reducing 1,4-linked alpha-D-glucose residues, which releases alpha-D-glucose. It is a lysosomal hydrolase that is required for the degradation of a small percentage (1-3%) of cellular glycogen in humans. Deficiency of this enzyme results in glycogen-storage disease type II (GSDII), also referred to as Pompe disease, an autosomal recessive disorder. Structurally normal glycogen is accumulated in the lysosomes and cytoplasm in affected patients, primarily in muscle tissues. Excessive glycogen storage within lysosomes may interrupt normal functioning of other organelles and leads to cellular injury. In turn, this leads to enlargement and dysfunction of the entire organ involved (eg: cardiomyopathy and muscle weakness). It has been reported that the improper folding and trafficking of alpha-glucosidase resulting from genetic mutations may account for a significant number of Pompe patients. […] We optimized this alpha-glucosidase assay in 1536-well plate format for identification of novel small molecule inhibitors or activators with structures other than the sugar analogs in order to develop new pharmacological chaperones. Previous assays of alpha-Glucosidase have utilized a non-natural fluorescent substrate to probe enzyme activity. The present assay measures enzyme activity on glycogen using a coupled-assay system to glucose oxidase.
NCGC Assay Protocol Summary: This is an enzyme assay using glycogen from bovine liver (Sigma catalog #: G0885) as the substrate and recombinant human alpha-glucosidase as the enzyme preparation. Upon hydrolysis of the substrate, the glucose product can be detected using the Amplex Red Glucose Oxidase Assay Kit (Invitrogen catalog #: A22189). The product of this reaction can be read with a fluorescence plate reader with an excitation at 573 nm and an emission at 610 nm. Data were normalized to the controls for basal activity (without enzyme) and 100% activity (with enzyme). The AC50 values were determined from concentration-response data modeled with the standard Hill equation. Assay buffer for enzyme reaction: 50 mM citric acid (titrated with potassium phosphate to pH 5.0), 0.01% Tween-20 (pH 5.0 is an optimal condition for this enzyme assay) Assay buffer for Amplex Red reaction: Tris-HCl, pH 7.5 1536-well assay protocol for the alpha-glucosidase assay: (1) Add 2 ul/well alpha-glucosidase enzyme solution (4 nM final) (2) Add 23 nL compounds in DMSO solution. The final titration was 0.7 nM to 77 uM. (3) Add 1 ul of glycogen substrate solution (30 ug) (4) Incubate at 37 C for 40 min (5) Add 2 ul tris-HCl buffer with Amplex Red reagents (6) Incubate 45 min at room temperature. (7) Detect the assay plate in a ViewLux plate reader (PerkinElmer) with Ex=573 nm and Em=610nm. Keywords: Alpha-glucosidase, Pompe Disease, pharmacological chaperone, chaperone therapy, high throughput screening, alpha-glucosidase inhibitor, MLSMR, MLSCN, NIH Roadmap, qHTS and NCGC
In general terms: qHTS replaces the single test concentration by a dilution series.
Take `O=C(O)/C=C/C(=O)NNc1ccc([N+](=O)[O-])cc1`: the Potency is 14 µM (active).

Take `CCc1ccc(NC(=O)CCS(=O)(=O)c2cc3c(cc2Cl)NC(=O)CO3)cc1`: the “activity change, negative = inhibition” value is 7.29%.

With `CCOc1ccc(N/C=C/C(=O)c2cc(OC)c(OC)c(OC)c2)cc1`, the “activity change, negative = inhibition” value was -23.1%.

With `Cc1ccc(NC(=O)c2nc(S(=O)(=O)Cc3cccc(C)c3)ncc2Cl)cc1`, the “activity change, negative = inhibition” value was 9.9%.

For `CCC(O)CNc1nc(-n2nc(C)cc2C)nc2sc3c(c12)CC(C)(C)OC3` (configuration not stated), the “activity change, negative = inhibition” value is -8.09% [at 76.4 µM].

Regarding `COc1ccc(N2CCN(c3cc(C)nc4nncn34)CC2)cc1`, the “activity change, negative = inhibition” value was 9.48%.

For `Cc1nn(C(C)C(=O)NCCc2ccccc2)c(=O)c2c1sc1ccccc12` (configuration not stated), the “activity change, negative = inhibition” value is -10.3%.

`COc1ccc(CCNC(=O)c2cc(=O)c3c(C)cc(C)cc3o2)cc1OC`: the “activity change, negative = inhibition” value was 12.6%.

On to `CCn1c(SCC(=O)N/N=C/c2ccncc2)nc2ccccc21`, for which the “activity change, negative = inhibition” value was 0.69% [at 76.4 µM].

As to `O=C(CN1CCN(c2ccccc2)CC1)Nc1ccc(F)cc1`, the “activity change, negative = inhibition” value is -5.55% [at 76.4 µM].

On to `O=C(CN1CCN(c2ccc(O)cc2)CC1)Nc1ccc(-c2ccccc2)cc1`, for which the Potency was 10 µM (active).

Regarding `Cn1cnc([N+](=O)[O-])c1Sc1n[nH]c(N)n1`, the “activity change, negative = inhibition” value was -4.82% [at 76.4 µM].

Consider `Cc1cc(N/N=C/c2ccccc2F)c2ccccc2n1`, for which the “activity change, negative = inhibition” value was -19.4% [at 76.4 µM].

Take `COc1cccc(NC(=O)N(Cc2cn(C)c3ccccc23)C2CCCCCC2)c1`: the “activity change, negative = inhibition” value was 4.58%.

Consider `COc1ccc2c(c1)C(C)=CC(C)(C)N2C(=O)CNCc1ccc2c(c1)OCO2`, for which the “activity change, negative = inhibition” value was -16.1% [at 76.4 µM].

Take `O=[N+]([O-])c1ccc(O)c(/C=N/Nc2ccccc2[N+](=O)[O-])c1`: the “activity change, negative = inhibition” value was 6.62% [at 76.4 µM].

Turning to `CC(C)C(=O)Nc1nc2c(s1)CC(C(C)(C)C)CC2` (configuration not stated), the “activity change, negative = inhibition” value was 14.5%.

As to `COc1ccccc1C1=Nc2cccc3cccc(c23)N1`, the Potency is 17.6 µM (active).

On to `CCOc1ccc(N(CC)S(=O)(=O)N2CCCC(C(=O)Nc3ccc(C(C)=O)cc3)C2)cc1` (configuration not stated), for which the “activity change, negative = inhibition” value is -13.1%.

As to `O=C(COC(=O)c1ccccc1C(=O)N1CCN(c2ccccc2)CC1)NCc1ccccc1`, the “activity change, negative = inhibition” value was -1.56% [at 76.4 µM].

As for `CC(=O)N1CCN(c2ccc(NCc3ccc(C(C)C)cc3)cc2)CC1`, the Potency was 31.6 µM (active).

Take `CCOc1ccc(CNC(=O)C2CCCN(S(=O)(=O)N(CC)c3ccc(OCC)cc3)C2)cc1` (configuration not stated): the “activity change, negative = inhibition” value was -5.42%.

On to `CCn1c2ccccc2c2cc(NC(=S)N3CCOCC3)ccc21`, for which the Potency was 12.5 µM (active).

`COc1ccc(N2CCN(c3ccc([N+](=O)[O-])cc3Cl)CC2)cc1`: the “activity change, negative = inhibition” value was 9.13% [at 76.4 µM].

Turning to `CCc1ccc(NC(=O)c2sc3nc4c(cc3c2N)CN(CC)CC4)cc1`, the “activity change, negative = inhibition” value is 0.0714%.

For `COc1ccccc1-c1nc(SC)n[nH]1`, the “activity change, negative = inhibition” value is -3.53% [at 76.4 µM].

Take `CCN(CCCNC(=O)c1cc2cc3cc(OC)ccc3nc2s1)c1ccccc1`: the “activity change, negative = inhibition” value was -9.2%.

As for `O=c1c2ccccc2ncn1/N=C/c1ccccc1`, the “activity change, negative = inhibition” value is 7.31% [at 76.4 µM].

Regarding `CCCCN1C(=O)c2[nH]nc(-c3ccccc3O)c2C1c1cccc(OCc2ccccc2)c1` (configuration not stated), the “activity change, negative = inhibition” value was -8.47%.

As to `CCn1c2ccccc2c2cc(NC(=O)COC(=O)c3ccccc3Br)ccc21`, the “activity change, negative = inhibition” value is 11.5% [at 76.4 µM].

Consider `Nc1ccc(-c2sc(N)nc2-c2ccccc2)cc1`, for which the Potency is 14 µM (active).

Take `Cc1cc(C)c2c(-n3cccc3)c(C(=O)NNS(=O)(=O)c3ccc(F)cc3)sc2n1`: the Potency is 31.6 µM (active).

Consider `CCc1nn(CC(=O)N2CCN(c3ccc(Cl)cc3)CC2)c(=O)c2cc3occc3n12`, for which the “activity change, negative = inhibition” value was -17.1%.

As for `O=C(CCc1ccccc1)NNc1ccc(F)cc1`, the Potency was 20 µM (active).

In the case of `Oc1ccc(Br)cc1/C=N/Nc1ccccn1`, the “activity change, negative = inhibition” value was -5.32% [at 76.4 µM].

As for `Cc1csc(NC(=O)Nc2ccccc2[N+](=O)[O-])n1`, the “activity change, negative = inhibition” value is -2.5% [at 76.4 µM].

For the compound `Fc1ccccc1N=C1Nc2cccc3cccc1c23`, the “activity change, negative = inhibition” value was 7.79% [at 76.4 µM].

In the case of `O=C(CCl)NNc1cccc(Cl)n1`, the Potency was 20 µM (active).

As to `COc1ccc(Cn2cc(C(=O)c3ccc(C)cc3)c(=O)c3cc(OC)c(OC)cc32)cc1`, the “activity change, negative = inhibition” value is -8.05%.

For `Cc1cc(C)n2nc(C(=O)N3CCN(Cc4ccc5c(c4)OCO5)CC3)nc2n1`, the “activity change, negative = inhibition” value was -7.58% [at 76.4 µM].

Consider `Cc1cc(C)c2c(-n3cccc3)c(NC(=O)OCc3ccccc3)sc2n1`, for which the “activity change, negative = inhibition” value is -15.1% [at 76.4 µM].

Take `Cc1cc(C(=O)NNS(=O)(=O)c2ccccc2C(F)(F)F)nn1C(C)(C)C`: the “activity change, negative = inhibition” value is -13.5% [at 76.4 µM].

Consider `Cc1ccc(S(=O)(=O)CC(=O)Nc2c(C)n(C)n(-c3ccccc3)c2=O)cc1`, for which the “activity change, negative = inhibition” value is 4.27% [at 76.4 µM].

Take `CC(=O)Nc1ccc(NC(=O)CCCc2nc(-c3ccc(C(C)(C)C)cc3)no2)cc1`: the “activity change, negative = inhibition” value was 12.5%.

Regarding `CN(CC(=O)Nc1cccc(C(F)(F)F)c1)S(=O)(=O)c1cccs1`, the “activity change, negative = inhibition” value was 8.76%.

Consider `O=C(CSc1nc(-c2cccc(F)c2)[nH]c1-c1ccccc1)Nc1ccc2c(c1)OCO2`, for which the “activity change, negative = inhibition” value was -11.3%.

Regarding `O=C(CN1CCOCC1)Nc1ccccc1`, the “activity change, negative = inhibition” value was 4.65% [at 76.4 µM].

For `O=C(NNS(=O)(=O)c1ccccc1C(F)(F)F)c1cc2ncc(C(F)(F)F)cc2s1`, the Potency was 28.2 µM (active).

For the compound `CCS(=O)(=O)N1CCc2cc(C(=O)N3CCN(c4ccccc4OC)CC3)ccc21`, the “activity change, negative = inhibition” value is -12.8%.

`CCCS(=O)(=O)Nc1c(C(=O)O)[nH]c2ccccc12`: the Potency was 3.55 µM (active).

`CCCOc1ccc(C2c3c(-c4ccccc4O)n[nH]c3C(=O)N2Cc2cccnc2)cc1` (configuration not stated): the “activity change, negative = inhibition” value is -14.1%.

Take `Cc1c(NS(=O)(=O)c2ccc(Cl)cc2)c(=O)n(-c2ccccc2)n1C`: the “activity change, negative = inhibition” value was 7.58%.
